MARV entry inh: qHTS for inhibitors of binding or entry into cells for Marburg Virus; Marburg virus pseudotyped entry inhibition, cell reporter; Potency, µM (titrated, usually from 37.8 µM), for the others: top-dose activity change, negative = inhibition, hits mostly inhibitors; actives 1.8% (n = 300,000); calls by dose curve; tested in HEK293 cells; also: potency is read from the fitted curve at half-maximal effect
Lassa entry inh: qHTS for Inhibitors of binding or entry into cells for Lassa Virus | Lassa virus pseudotype entry inhibition, cell reporter | Potency, µM (doses to about 37.9 µM), for the others: top-dose activity change, negative = inhibition, most hits filed as inhibitors | actives 1.2% (n = 300,000) | AID 540256, 2011; calls by dose curve; tested in HEK293 cells; also: potency is read from the fitted curve at half-maximal effect; nearly all actives have a fitted effect of over 50% in size
HCMV antiviral: qHTS Assay for inhibitors of the human cytomegalovirus (HCMV); HFF cells, HCMV-luciferase reporter, 72 h; active compounds read low; activity change, negative = inhibition, % at 57.5 µM; actives 4.5% (n = 410,000); AID 1259415, 2018; in the data active = activity change below about -60%; inconclusive = no clear call, values can overlap the other calls; inactive = above about -39%
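Steps: HFFs plated, 16 h 37C; compounds added; HCMV-luciferase added to MOI 1 PFU/cell; 72 h 37C; OneGlo reagent, 5 min room temperature; luminescence read, normalized to controls.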
FMDV inh: High Throughput Screening for Foot and Mouth Disease Virus Antivirals; FMDV antiviral cell-based qHTS; Potency, µM (series often up to 57.9 µM), for inactives: at the highest dose activity change, negative = inhibition, hits mostly inhibitors; actives 1.2% (n = 410,000); AID 1159524, 2015; calls by dose curve; tested in HEK293T cells; also: read-out not given here; potency is read from the fitted curve at half-maximal effect; nearly all actives have a fitted effect of over 45% in size
Starred values were filed as active, the others as inactive; [ ] = another dose, or the depositor's remark. Compounds with a hit are over-represented: about 6.2% of the library has one in this group of screens. % is scaled to controls: 0 for no effect and ±100 for the full control effect.

What do the screens show for `COc1ccccc1CNC(=S)NC1CCCCC1`?
MARV entry inh: inconclusive; Lassa entry inh: 8.9µM*; HCMV antiviral: -74*; FMDV inh: -5%

What do the screens show for `CCOC(=O)N1CCC(NC(=O)c2ccc3c(c2)sc2nc(-c4ccccc4)cn23)CC1`?
MARV entry inh: 11µM*; Lassa entry inh: inconclusive; FMDV inh: inconclusive

What do the screens show for `COc1ccc(CCNC(=O)c2ccc(Cl)c(S(=O)(=O)N3CCCCCC3)c2)cc1`?
HCMV antiviral: -86*; FMDV inh: 14µM*

What do the screens show for `Cc1ccc2nc(C(Cl)(Cl)Cl)nc(N/N=C/c3ccncc3)c2c1`?
MARV entry inh: -2%[46.1 µM]; Lassa entry inh: -4%; HCMV antiviral: -30; FMDV inh: -24%

What do the screens show for `COc1ccc2c(c1)CCc1c(C(=O)Nc3cc(C)n(Cc4ccc(Cl)cc4)n3)noc1-2`?
MARV entry inh: -3%; HCMV antiviral: -64*; FMDV inh: -8%

Results for CCOC(=O)c1c(NC(=O)C2c3ccccc3Oc3ccccc32)sc(C(=O)N(CC)CC)c1C ?
MARV entry inh: 13µM*; Lassa entry inh: inconclusive; FMDV inh: inconclusive

How did CCOc1ccc(CCn2c(-c3ccco3)nc3ccccc3c2=O)cc1OCC do in these assays?
MARV entry inh: 2.3µM*; Lassa entry inh: 6.5µM*; HCMV antiviral: -76*; FMDV inh: inconclusive

How did Cc1ccc(S(=O)(=O)c2nc(S(=O)(=O)c3ccccc3)sc2N2CCN(CCO)CC2)cc1 do in these assays?
HCMV antiviral: -98*; FMDV inh: 20%

Results for CC[N+]1=C(C)C(C)(C)c2cc(C)ccc21 ?
HCMV antiviral: -94*; FMDV inh: inconclusive

What do the screens show for `Cc1ccc(C(=O)Nc2cccc(-c3nc(CNC(=O)c4cccc(C)c4C)c(C)o3)c2)s1`?
FMDV inh: -25%

What do the screens show for `O=C1C(=O)N(Cc2cccc([N+](=O)[O-])c2)c2ccccc21`?
MARV entry inh: 11µM*; Lassa entry inh: inconclusive; HCMV antiviral: -39; FMDV inh: -20%

Results for COC(=O)c1scc(-c2ccc(C)cc2)c1S(=O)(=O)Nc1cc(OC)c(OC)c(OC)c1 ?
Lassa entry inh: -29%[46.1 µM]; HCMV antiviral: 4; FMDV inh: -20%

How did CC1=NOC(=O)/C1=C/c1ccc(O)c(Cl)c1 do in these assays?
MARV entry inh: 4%[46.1 µM]; Lassa entry inh: 13%[46.1 µM]; HCMV antiviral: inconclusive; FMDV inh: 18µM*

Results for COc1ccccc1OCC(=O)N(Cc1ccc(Cl)cc1)CC1CCCO1 (stereo not given) ?
MARV entry inh: 5%[46.1 µM]; Lassa entry inh: -18%[46.1 µM]; HCMV antiviral: -17; FMDV inh: 0%

What do the screens show for `N#Cc1nccnc1S(=O)(=O)c1cccs1`?
MARV entry inh: -35%; Lassa entry inh: 1%; HCMV antiviral: -97*; FMDV inh: inconclusive

How did Cc1ccc(NC(=O)c2cc(S(=O)(=O)N3CCOCC3)c(Br)s2)cc1 do in these assays?
MARV entry inh: -25%; Lassa entry inh: 10µM*; HCMV antiviral: -39; FMDV inh: inconclusive

What do the screens show for `O=C1CCCN2N=C(SCC(=O)Nc3cccc(C(F)(F)F)c3)SC2=N1`?
MARV entry inh: inconclusive; Lassa entry inh: -29%[46.1 µM]; HCMV antiviral: -86*; FMDV inh: -14%

How did COc1ccc(C(=O)Nc2ccccc2C(=O)N/N=C/c2ccccn2)cc1OC do in these assays?
MARV entry inh: inconclusive; Lassa entry inh: 10µM*; HCMV antiviral: -109*; FMDV inh: inconclusive

How did Cc1cccc(CSc2ncc(CO)n2Cc2ccc(F)cc2)c1 do in these assays?
Lassa entry inh: 14%[46.1 µM]; HCMV antiviral: -38; FMDV inh: 0%

What do the screens show for `CCOC(=O)N1CCC(NC(=O)CCc2c(C)nc3nc(C)nn3c2C)CC1`?
MARV entry inh: -5%; Lassa entry inh: 3%; HCMV antiviral: -28; FMDV inh: -1%

What do the screens show for `COc1cccc(/C(O)=C2\C(=O)C(=O)N(c3ccccn3)[C@H]2c2ccccc2OC)c1`?
MARV entry inh: 1%

What do the screens show for `Oc1ccccc1C1CCCCC1c1ccccc1` (stereo not given)?
MARV entry inh: -30%; Lassa entry inh: -22%; HCMV antiviral: -68*; FMDV inh: -7%

What do the screens show for `CN1CCN(S(=O)(=O)c2ccc3c(c2)OCCO3)CC1`?
MARV entry inh: 13%; Lassa entry inh: inconclusive; HCMV antiviral: 36; FMDV inh: -19%

How did C/C(=N\Nc1cc(N2CCOCC2)ncn1)c1ccccc1 do in these assays?
HCMV antiviral: -11; FMDV inh: 43%

What do the screens show for `CC(NC(=O)c1ccccc1NC(=O)c1nsc2ccccc12)c1ccccc1` (stereo not given)?
Lassa entry inh: inconclusive; HCMV antiviral: 21; FMDV inh: 19%

What do the screens show for `COc1cccc(CNC(=O)C2(C)CCCCN2C)c1` (stereo not given)?
HCMV antiviral: 20; FMDV inh: 1%

How did CCOc1ccc(S(=O)(=O)NCCc2csc3nc(-c4cccc(C)c4)nn23)cc1 do in these assays?
Lassa entry inh: -1%[46.1 µM]; HCMV antiviral: -8; FMDV inh: 4%

Results for Cc1ccc(C2c3[nH]c4ccccc4c3CCN2C(=O)CSc2ccccc2)cc1 (stereo not given) ?
Lassa entry inh: 10µM*; HCMV antiviral: -30; FMDV inh: -5%

What do the screens show for `CCCC(=O)N1CCN(c2ccc(NC(=O)c3cc4ccccc4o3)cc2Cl)CC1`?
MARV entry inh: inconclusive; Lassa entry inh: 16µM*; HCMV antiviral: -103*; FMDV inh: 4.5µM*

What do the screens show for `O=C(/C=C/c1cccc([N+](=O)[O-])c1)c1ccc([N+](=O)[O-])o1`?
HCMV antiviral: -10; FMDV inh: inconclusive

What do the screens show for `O=c1c2ccccc2nc(/C=C/c2cc(Br)ccc2O)n1CCCO`?
MARV entry inh: inconclusive; Lassa entry inh: 10µM*; HCMV antiviral: -96*; FMDV inh: 25µM*

What do the screens show for `CCN(CC)CCCNC(=O)CCCn1c(=O)[nH]c2ccc(Br)cc2c1=O`?
MARV entry inh: inconclusive; Lassa entry inh: 2%[46.1 µM]; HCMV antiviral: -8; FMDV inh: -8%

How did C[C@@H]1CCCCO[C@@H](CN(C)C(=O)NC2CCCCC2)[C@@H](C)CN([C@H](C)CO)C(=O)c2cc(N(C)C)ccc2O1 do in these assays?
HCMV antiviral: -21

Results for COC(=O)C1=C(CN2CCCc3ccccc32)NC(=O)NC1c1ccc(F)cc1 (stereo not given) ?
MARV entry inh: inconclusive; Lassa entry inh: inconclusive; HCMV antiviral: -81*

Results for Cc1ccc(C)c(NC(=O)Cn2nc(C)c3nn(-c4ccc(Cl)cc4)c(C)c3c2=O)c1 ?
Lassa entry inh: inconclusive; HCMV antiviral: 2; FMDV inh: inconclusive

What do the screens show for `CCCc1nn2c(=O)cc(COC(=O)c3cccc(NC(=O)COc4ccc(F)cc4)c3)nc2s1`?
Lassa entry inh: 15%[46.1 µM]; HCMV antiviral: -4; FMDV inh: -12%

Results for Cc1cc(C(=O)CSc2nc3ccc(Cl)cc3[nH]2)c(C)n1CC1CCCO1 (stereo not given) ?
MARV entry inh: 13µM*; Lassa entry inh: inconclusive; HCMV antiviral: -66*; FMDV inh: 14µM*

Results for O=C(COc1ccc(Br)cc1Cl)NC1CCCCC1 ?
MARV entry inh: inconclusive; Lassa entry inh: 8%; HCMV antiviral: inconclusive; FMDV inh: -29%

Compound activity from PubChem BioAssay.
